# Measured values from PubChem BioAssay (NCATS).
# Results filed as inconclusive are left out. Unmarked numbers belong to inactive results. Active and inactive are the calls of the source. Calls follow the shape of the dose curve; as a rule, active = well fitted inhibition curve with a large enough effect; inconclusive = small, poorly fitted or top-dose-only effect; inactive = flat fitted curve, though single readings scatter.
# Test system: Zika virus NS2B-NS3 protease
# Experiment: Primary screen GU AMC qHTS for Zika virus inhibitors (AID 1347154);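 also: 0% = no-inhibitor control and -100% = no-enzyme control; nearly all actives have a fitted effect of over 70% in size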
# Details: Zika NS2B-NS3 unlinked protease, AMC fluorogenic substrate; series mostly up to 54.1 µM; activity change, negative = inhibition: at the top concentration
# Procedure, shortened: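 Unlinked Zika NS2B hydrophilic domain/NS3 protease domain noncovalent complex (25 nM final) in 10 mM Tris-HCl pH 8.0, 0.01% Tween 20, with AMC peptide substrate. Fluorescence (ex 340, em 450 nm) change over 15 min, room temperature; percent inhibition fitted to 4-parameter Hill equation.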
Structure (SMILES),"activity change, negative = inhibition",Potency
CC1COC2(c3ccccc3Cl)c3cc(Cl)ccc3NC(=O)CN12 (stereo unspecified),-12.1%,
C=CCN1CC[C@]23CCCC[C@H]2[C@H]1Cc1ccc(O)cc13,-0.941%,
CC(CC(C#N)(c1ccccc1)c1ccccc1)N(C)C (stereo unspecified),0.532% [at 104 µM],
Oc1ccc2[nH]cc(CCCCN3CC=C(c4ccccc4)CC3)c2c1,,inactive
CCOC(C(=O)OCCN(C)C)(c1ccccc1)c1ccccc1,12%,
COP(=S)(OC)Oc1ccc(S(N)(=O)=O)cc1,-0.0379%,
O=C(CCCN1CCC(n2c(=O)[nH]c3ccccc32)CC1)c1ccc(F)cc1,-2.96%,
OC(O)C(Cl)(Cl)Cl,-0.414%,
COc1ccc(OC)c(CC(C)N)c1 (stereo unspecified),3.37% [at 104 µM],
CCO[C@H]1O[C@@H]2OC3(C)CC[C@H]4[C@H](C)CC[C@@H]([C@H]1C)[C@@]24OO3,2.23%,
CC1N=C(N)OC1c1ccccc1 (stereo unspecified),1.37% [at 104 µM],
CC(C(O)c1ccccc1)N(C)C/C=C/c1ccccc1 (stereo unspecified),-3.5%,
CCCN(CCC)CCc1c[nH]c2ccccc12,-1.42% [at 104 µM],
C#C[C@]1(O)C=C[C@H]2[C@@H]3CCC4=CC(=O)CC[C@@H]4[C@H]3CC[C@@]21CC,-1.67%,
CC(C)NCC(O)c1ccc(N)c(C#N)c1 (stereo unspecified),,inactive
CC(Cc1ccccc1)NCc1ccccc1Cl (stereo unspecified),-11%,
